A selection: hits, their analogues and other compounds. The true share with any hit is near 4.7%.
tim23-1 inh = growth inhibitors of tim23-1 mutant yeast, primary screen, luminescence, uHTS. 1.3% of 330,000 active. inhibition, % at 20 µM. AID 463212, 2010. S. cerevisiae tim23-1 growth, BacTiter-Glo luminescence, 24 h;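 active = growth inhibition of the mutant yeast at or above 50%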;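 note: temperature-sensitive mutant grown at 25 °C; plate controls were DMSO-treated mutant yeast for no effect and medium wells lacking yeast for full effect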
PfHsp90 yeast 2 = growth inhibition of PfHsp90-expressing yeast, primary screen, antimalarial PfHsp90 inhibitor project, S. cerevisiae, BacTiter-Glo luminescence, single point, set 2; BacTiter-Glo ATP, 48 h; yeast lacking PDR1 and PDR3 efflux regulators; inhibition, % at 9.4 µM; 0.32% of 310,000 active; AID 504621, 2011;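 active = every replicate shows inhibition above about 80%, whatever the replicate mean, limit read from the data; inconclusive = mean inhibition reaches the set limit but some replicate falls short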;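 note: 0% = DMSO neutral controls and 100% = 20 µM radicicol positive controls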
TIM10 inh = growth inhibitors of isogenic TIM10 control yeast, primary screen, counter-screen for tim10-1 yeast inhibitor project, luminescence, uHTS; S. cerevisiae TIM10 strain growth, BacTiter-Glo luminescence, 24 h; inhibition, % at 10 µM; 1.4% of 330,000 active; AID 463195, 2010;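 active = inhibition of 40% or more at the single tested concentration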;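 note: wild-type TIM10 isogenic control strain grown at permissive 25 °C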
tim10-1 inh = growth inhibitors of tim10-1 mutant yeast, primary screen, luminescence, uHTS; S. cerevisiae tim10-1 ts strain growth, BacTiter-Glo, 24 h; inhibition, % at 20 µM; 2.2% of 330,000 active; AID 463190, 2010;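 active = inhibition of at least 40%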;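 note: mutant grown at 25 °C; 0% = DMSO wells with yeast and 100% = wells holding no yeast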
SKKanGAS inh = S. pyogenes SKKanGAS growth inhibitors in kanamycin, primary screen, streptokinase expression inhibitor project, SKKanGAS strain, BacTiter-Glo luminescence; 6 h; inhibition, % at 7.5 µM; 1.3% of 300,000 active; AID 1662, 2009;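 active = mean replicate score, as percent of positive control median, at least 50; inconclusive = mean below 50 but one replicate at or above 50; inactive = mean and every replicate below 50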;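 note: strain carries kanamycin resistance gene driven by streptokinase promoter and grows in 40 µg/ml kanamycin; loss of luminescence reflects streptokinase promoter inhibition or plain growth inhibition; 0% = median of DMSO wells and 100% = positive control at its reference dose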
EBI2 antag = EBI2 receptor antagonists, beta-arrestin recruitment, primary screen, cell-based, luminescence, 7a,25-OHC stimulation, uHTS | G-protein coupled receptor 183 (Homo sapiens), P32249 | 7a,25-OHC stimulated | inhibition, % at 5 µM | 0.81% of 360,000 active; in the data active = inhibition above about 38%;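 note: enzyme fragment complementation signal reports receptor beta-arrestin coupling in cells; 0% = agonist plus DMSO wells and 100% = wells without agonist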
Target sequence (P32249 whole entry, looked up, the tested form may be a part): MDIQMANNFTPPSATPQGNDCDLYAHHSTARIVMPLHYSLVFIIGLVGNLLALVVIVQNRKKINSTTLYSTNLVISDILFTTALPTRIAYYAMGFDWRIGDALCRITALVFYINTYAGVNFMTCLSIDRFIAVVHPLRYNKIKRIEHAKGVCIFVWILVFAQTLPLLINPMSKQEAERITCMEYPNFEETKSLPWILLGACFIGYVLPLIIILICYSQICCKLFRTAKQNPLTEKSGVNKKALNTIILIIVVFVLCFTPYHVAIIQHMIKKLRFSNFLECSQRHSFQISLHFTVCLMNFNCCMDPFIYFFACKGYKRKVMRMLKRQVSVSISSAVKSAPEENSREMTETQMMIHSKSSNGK
Numbers without * were called inactive; ? = inconclusive; . = not tested or not shown.

SMILES	tim23-1 inh	PfHsp90 yeast 2	TIM10 inh	tim10-1 inh	SKKanGAS inh	EBI2 antag
COc1cc([N+](=O)[O-])cc(/C=N/NC(=O)C(C)Nc2ccccc2C)c1O (stereo not drawn)	6	3	6	8	8	69*
COc1ccc(CN2C(=O)C(CC(=O)NCc3cccs3)CC(C(=O)N(C)C)=C2C)cc1 (stereo not drawn)	.	.	.	.	.	2
CCCN(C(=O)/C=C/c1nc2ccccc2s1)C1CCS(=O)(=O)C1 (stereo not drawn)	14	0	9	8	.	-5
Cc1ccc(-c2csc(NC(=O)c3ccc([N+](=O)[O-])o3)n2)cc1	44	6	-85	-139	55*	2
Cc1ccc(C)c(NC(=O)C2CCCN2S(=O)(=O)c2ccc3c(c2)n(C)c(=O)c(=O)n3C)c1 (stereo not drawn)	-7	-1	9	-6	-8	0
CCS(=O)(=O)c1ncc(Cl)c(C(=O)Nc2ccc(S(=O)(=O)N(C)c3ccccc3)cc2)n1	32	4	6	27	-52	86*
O=C(Nc1nnc(SCc2ccc(F)cc2)s1)c1ccc2c(c1)C(=O)N(c1ccccc1Cl)C2=O	-3	-1	1	6	54*	11
Cn1c(-c2c(N)n(CCCc3ccccc3)c3nc4ccccc4nc23)nc2ccccc21	.	-9	.	.	113*	27
COc1ccc(C2=NOC(CNC(N)=S)C2)cc1 (stereo not drawn)	-3	-1	0	11	51*	8
CCN(CC)C(=O)CSc1nnc(COc2cccc(C)c2)n1C	7	.	-5	14	3	.
c1ccc(-c2csc3ncnc(N4CCc5ccccc5C4)c23)cc1	.	-16	.	.	89*	30
COc1ccccc1CN1CC(C(=O)NCc2ncccc2C)CCC1=O (stereo not drawn)	2	21	-3	-20	51*	3
O=C(Nc1ccc(N2CCCCC2)cc1)c1ccc2ccccc2n1	11	3	6	4	-31	22
COc1ccc(NC(=O)CSc2nc(O)cc(=O)n2-c2ccccc2OC)cc1	1	-9	9	8	87*	-9
CCCc1nc2c3ccccc3ccn2c1Cc1cccc(F)c1	.	.	.	.	.	9
COc1ccc(S(=O)(=O)N2CCCN(CC(=O)Nc3ccc(OC)c(Cl)c3)CC2)cc1	3	-16	5	15	4	21
CCCCC1CCC(C(=O)N(CCCC)c2c(N)n(CCCC)c(=O)[nH]c2=O)CC1 (stereo not drawn)	7	1	1	-8	-6	8
O/N=C(\c1ccccc1)C(O)c1ccccc1 (stereo not drawn)	15	4	18	-9	-8	-1
C#CCOCCOCCOCCNc1nc(N2CCN(C(=O)CCCCCCCCCCNC(=O)[C@H](CCCCN)n3cc(CCCC(=O)O)nn3)CC2)nc(N2CCN(C(=O)CCCCCCCCCCNC(=O)[C@H](CCCCN)n3cc(CCCC(=O)O)nn3)CC2)n1	33	1	8	24	1	-8
CC(=NNC(=S)N(Cc1ccccn1)Cc1ccccn1)c1cnccn1	.	110*	.	.	.	7
Oc1ccc2ccccc2c1/C=C/c1ccc2c(Br)cc(Br)c(O)c2n1	.	-48	.	.	.	-1
COc1ccc2cc(/C=C/C(=O)N3CCN(CC(=O)N4CCCCCC4)CC3)ccc2c1	23	33	-7	29	7	60*
COCCNc1nc(NCc2cccc(OC)c2)c2sc(-c3ccccc3)cc2n1	.	.	.	.	.	36
CCn1c(=O)c(C(=O)NNC(=O)c2ccccc2)c(O)c2ccccc21	7	-3	-16	-19	53*	-1
O=C1C=CC(=O)N1c1ccc2ccccc2c1	.	116*	.	.	.	-5
SMILES	tim23-1 inh	PfHsp90 yeast 2	TIM10 inh	tim10-1 inh	SKKanGAS inh	EBI2 antag
Cc1ccc(OC/C(O)=C(\C#N)c2nc3ccccc3s2)cc1	0	9	10	-4	57*	-8
CC1(C(=O)NC(=S)NNC(=O)c2ccncc2)CCCCC1	12	22	14	22	54*	3
O=C1C2C3C=CC(C3)C2C(=O)N1CN(Cc1ccccc1)CN1C(=O)C2C3C=CC(C3)C2C1=O (stereo not drawn)	28	113*	5	22	5	-6
CCCCN(CCCC)S(=O)(=O)c1ccc(C(=O)Nc2nnc(COC)o2)cc1	20	-13	4	21	92*	-5
C/C(=N\NC(=O)c1cc2ccccc2cc1O)c1ccc2c(c1)OCO2	-1	5	12	-9	81*	18
C/C(=N\NC(=O)c1cc(-c2ccncc2)nc2ccccc12)c1ccc(N2CCOCC2)cc1	-20	7	7	8	-9	-9
CN1CCC(n2[nH]c(-c3ccccc3)c(Cc3ccccc3)c2=O)CC1	.	-4	.	.	.	-2
CCS(=O)(=O)c1ccc2oc(Nc3cccc(OC)c3)nc2c1	30	5	25	14	6	1
COc1ccc(OC)c(C=NNC(=O)c2ccccc2NS(=O)(=O)c2cccs2)c1	13	1	7	6	.	2
COc1ccc(/C=C/C(=O)c2ccc(O)cc2)cc1CN1CCOCC1	23	-13	7	15	3	2
COc1cccc(/C=N/NC(=O)c2ccoc2C)c1O	42	4	23	-10	77*	-7
O=C(C1CCCO1)N1CCN(c2ccccn2)CC1 (stereo not drawn)	6	.	1	-1	-5	-4
CC(OC(=O)Cc1n[nH]c(=O)c2ccccc12)C(=O)Nc1ccc(Cl)cn1 (stereo not drawn)	32	11	-6	10	68*	12
CCOc1ccc(-n2c(C)cc(/C=C3/C(=N)N4C(=NC3=O)SN=C4S(C)(=O)=O)c2C)cc1	34	-25	27	32	84*	-1
Oc1ccc(Br)cc1/C=N/Nc1ncc(-c2ccccc2)cn1	6	-12	18	18	83*	4
C#Cc1ccc([C@H]2C=C(C(=O)N3CCN(Cc4ccccc4)CC3)O[C@@H](OCC)[C@@H]2CCCO)cc1	15	-1	11	18	5	56*
CCOC(=O)/C(=N\Nc1ccc(Cl)cc1)c1csc(Nc2ccccc2)n1	23	-10	39	39	73*	10
COc1cc([N+](=O)[O-])cc(/C=N/NC(=O)C(C)Nc2cccc(C)c2)c1O (stereo not drawn)	4	-5	3	20	59*	-14
O=C(/C=C/c1ccco1)NC(=S)Nc1ccc(N2CCOCC2)c(Cl)c1	-6	28	4	-2	87*	-8
